# High-throughput results as filed in PubChem.
# Sm TGR inh: qHTS Assay for the Inhibitors of Schistosoma Mansoni Peroxiredoxins; AID 485364, 2010; Potency, µM (doses to about 114 µM), for inactives: at the highest dose activity change, negative = inhibition, hits mostly inhibitors; 3% of 360,000 active; purified TGR, DTNB reduction, TNB absorbance 405 nm; note: potency is the fitted concentration of half-maximal effect; nearly all actives have a fitted effect of over 60% in size
#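 TGR 20 nM + NADPH 100 uM (dispensed conc.), cpd preinc 15 min RT; start with NADPH (500 uM addition) then DTNB (15 mM addition). Kinetic TNB absorbance, 405 nm filter. Four-parameter Hill fit across titration.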
# Vaccinia mCherry: qHTS for Stage-Specific Inhibitors of Vaccinia Orthopoxvirus: mCherry Reporter Primary qHTS | Vaccinia virus mCherry reporter infection, fluorescence | Potency, µM (titrated, usually from 36.5 µM), without a hit: at the top dose activity change, negative = inhibition, actives largely listed as inhibitors | 0.63% of 310,000 active | AID 720579, 2013; calls by dose curve; tested in A549 cells; note: potency is the fitted concentration of half-maximal effect; nearly all actives have a fitted effect of over 35% in size
# HCV inhibitor: qHTS Assay for Inhibitors of Hepatitis C Virus (HCV). 3.4% of 340,000 active. Potency, µM (top dose mostly 41.8 µM), for inactives: at the top dose activity change, negative = inhibition, most hits filed as inhibitors. Huh7.5.1 HCVcc-Cre infection, luciferase reporter, 44 h. AID 651820, 2012; note: potency is the fitted concentration of half-maximal effect
#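 Infectious HCVcc-Cre (~0.5 moi) was added to cells just after compound, with cells seeded 4 h earlier at 1,000 per well. Luciferase activity after 44 h culture reported infection; substrate was incubated 15 min at room temperature before reading.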
# HCMV inh: qHTS Assay for inhibitors of the human cytomegalovirus (HCMV); HFF cells, HCMV-luciferase reporter, 72 h; stronger effect = lower value; activity change, negative = inhibition, % at 57.5 µM; 4.5% of 410,000 active; in the data active = activity change below about -60%; inconclusive = no clear call, values can overlap the other calls; inactive = above about -39%
#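 Compounds were evaluated in HFFs infected with an HCMV luciferase reporter virus (MOI 1 PFU/cell). Luciferase in lysates collected 72 h post infection served as the replication measure.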
# Vaccinia Venus: qHTS for Stage-Specific Inhibitors of Vaccinia Orthopoxvirus: Venus Reporter Primary qHTS; Vaccinia virus Venus reporter expression, fluorescence; Potency, µM (series often up to 36.5 µM), without a hit: at the highest dose activity change, negative = inhibition, hits mostly inhibitors; 0.46% of 330,000 active; AID 720580, 2013; calls by dose curve; tested in A549 cells; note: potency is the fitted concentration of half-maximal effect; nearly all actives have a fitted effect of over 30% in size
# FMDV inh: High Throughput Screening for Foot and Mouth Disease Virus Antivirals | 1.2% of 410,000 active | AID 1159524, 2015 | Potency, µM (top dose mostly 57.9 µM), without a hit: at the top dose activity change, negative = inhibition, usual class: inhibitors | FMDV antiviral cell-based qHTS; calls by dose curve; tested in HEK293T cells; note: read-out not given here; potency is the fitted concentration of half-maximal effect; nearly all actives have a fitted effect of over 45% in size
# An asterisk follows results filed as active; i = inactive; u = inconclusive; x = no result shown; + = active, no number; ! = a repeat was not active; [ ] = remark or other dose. A selection: hits, their analogues and other compounds. The true share with any hit is near 9.3%. Unless noted, calls come from the whole dose curve; as a rule, active = well fitted curve in the direction sought with a large enough effect; inconclusive = small, poorly fitted or top-dose-only effect, or another doubt; inactive = no such curve, though single readings can be large; an effect the other way counts as inactive or inconclusive. % is set by controls: 0 for no effect and ±100 for the full control effect.
SMILES,Sm TGR inh,Vaccinia mCherry,HCV inhibitor,HCMV inh,Vaccinia Venus,FMDV inh
COc1ccc(-c2nc3cnc(N4CCNCC4)nc3n(-c3ccc(OC)cc3)c2=O)cc1,x,x,x,x,x,-3%
Nc1ncc(S(=O)(=O)c2ccc([N+](=O)[O-])cc2)s1,x,7.1µM*,3%,2,u,-12%
CSc1nccc(N2CCN(c3ccc(F)cc3)CC2)n1,-5%,u,u,u,-17%,-12%
CC1CCCCC1NC(=O)CN1C(=O)COc2ccccc21 (stereo not given),-1%,x,6%,1,x,-25%
Cc1noc(C)c1S(=O)(=O)Nc1ccc(C(=O)Nc2ccc(OC(F)(F)F)cc2)cc1,-27%,x,14µM*,-18,x,-20%
Cc1ccc(C(=O)Nc2ncc([N+](=O)[O-])s2)cc1,-26%,x,u,-70*,x,8.9µM*
CCOC(=O)COc1c(Cl)cc(C2NC(=S)NC(c3ccccc3)=C2C(C)=O)cc1OCC (stereo not given),-4%,-16%,-19%,-60*,-15%,-7%
COc1ccc(-c2sc3ccc(OC)cc3c2C#Cc2cncn2C)cc1,x,u,2.8µM*,20,u,32%
CC1c2cc3c(cc2CCN1C(=O)c1cccc(F)c1)OCCCO3 (stereo not given),-3%,x,u,u,x,-17%
CCn1c2ccc(C)cc2c2nnc(SCCN3CCCCC3)nc21,3%,u,u,-21,u,-25%
Cc1cc(C)c(C#N)c(SCc2ccccc2)n1,-1%,x,-10%,-3,-10%,-13%
C/C(=C\[C@@H](NP(=O)(c1ccccc1)c1ccccc1)c1ccccc1)CO[Si](c1ccccc1)(c1ccccc1)C(C)(C)C,x,-19%,-3%,-10,u,-23%
O=C(Nc1ccc(C(=O)OCc2cc(=O)n3c4c(sc3n2)CCCC4)cc1)c1cccc(F)c1,10%,-17%,x,-4,-12%,2%
COc1ccc(N/N=C(\C#N)C(=N)SCc2ccccc2)cc1,u,u,1%,20,u,u
CC(C)(C)c1cc(C(C)(C)C)c2oc(=O)c(-c3nc4ccc(C(=O)O)cc4[nH]3)cc2c1,3%,-8%[7.34 µM],x,17,-9%[7.34 µM],-21%
O=[N+]([O-])c1ccccc1S(=O)(=O)N(CC1CO1)c1ccccc1 (stereo not given),u,-14%,16%,3,-14%,18%
COC(=O)c1ccccc1NC(=O)CN1CCCCC1,x,+,-23%,-19,+,-18%
CCCCn1ccnc1C(=O)c1cccc(S(=O)(=O)N2CC(C)CC(C)C2)c1 (stereo not given),-10%,x,-25%,-21,x,9%
CCN1CCN(C(=O)C2CCN(c3nnc(C)c4c(C)n(-c5ccc(C)cc5)nc34)CC2)CC1,-10%,x,8.9µM*,-24,x,u
COc1ccc(S(=O)(=O)NC(C)c2ccc3c(c2)OCCO3)cc1 (stereo not given),x,i,x,2,-6%,-19%
COc1ccc(CNc2nc(-c3ccc(OC)cc3)cc(C(F)(F)F)n2)cc1,1%,-6%,x,-18,-15%,-20%
CCC(C)(C)n1nnnc1C(c1ccccc1)N1CCc2ccccc2C1 (stereo not given),u,x,5%,7,-8%,u
Cc1ccc(NC(=O)N2CCC(NC(=O)c3cccc(C)c3)CC2)cc1,u,-11%,-9%,10,-3%,-1%
CCS(=O)(=O)NC(=O)C1(C)CCN1C(=O)C1(c2ccc(Cl)cc2)CC1 (stereo not given),x,-5%,x,5,11%,-8%
CCc1c(C)sc2c1CCN(Cc1cccc(OC)c1)C2c1ccccc1 (stereo not given),31%,-26%,x,-86*,-5%,-10%
SMILES,Sm TGR inh,Vaccinia mCherry,HCV inhibitor,HCMV inh,Vaccinia Venus,FMDV inh
O=C(Oc1c(Cl)cc(Cl)c2cccnc12)c1cccs1,u,u,u,u,u,-20%
Cc1cc(NCc2ccccn2)n2nc(C)c(-c3ccccc3)c2n1,1%,5.6µM*,1.6µM*,-83*,u,-7%
CC1=NN(c2ccccc2)C(=O)/C1=C\c1ccc(Br)s1,-26%,i,11%,107,-8%,8%
COc1ccc(Br)c2c1-c1nc(NC(=O)c3ccccc3SC)sc1C2,0%,-14%,x,-63*,-6%,-23%
COc1ccc(-c2cc(C)no2)cc1S(=O)(=O)Nc1cccc(C)c1,1%,x,10µM*,16,x,28%
O=C(CSc1nnc(-c2ccc(F)cc2)c2ccccc12)Nc1ccccc1,7%,i,-27%,-63*,-7%,2%
Cc1ccc2nc(/N=C(\N)NC(=O)NC3CCCCC3)nc(C)c2c1,10%,u,11µM*,-65*,u,u
COc1ccc2ncc(S(=O)(=O)c3ccccc3)c(N3CCN(c4ccccc4)CC3)c2c1,-4%,-29%,u,-68*,-16%,u
COC(=O)Cn1cnc2c(Cl)nc(F)nc21,x,-9%,5.6µM*,-13,0%,u
Cc1ccc2nsnc2c1NC(=O)CCl,45µM*,x,-17%,-24,x,-14%
O=C(N/N=C/c1c(Cl)cccc1Cl)c1cccc(F)c1,35µM*,x,-6%,-11,x,59%
CN(C)c1ccc(/C=C/c2ccc3c4ccccc4ccc3[n+]2-c2ccccc2)cc1,u,i,1µM*,-99*,i,13µM*
COc1ccc(Cn2c(N)c(C(=O)NCc3ccco3)c3nc4ccccc4nc32)cc1OC,35µM*,-27%,7.1µM*,10,-30%,u
CCc1ccc(OCCn2cccn2)cc1,5%,i,6%,-15,-7%,59%
Cc1nn(-c2ccccc2)c(C)c1-c1cc(C(=O)N/N=C/c2cccnc2)[nH]n1,6%,x,x,-1,x,x
